These results are taken from paper PMC7862700, “An all-to-all approach to the identification of sequence-specific readers for epigenetic DNA modifications on cytosine”.

Holding throughout (assay): DAPPL (digital affinity profiling via proximity ligation, sequencing); 10 mM Tris-HCl pH 7.5, 50 mM NaCl, 1 mM DTT, 4% glycerol, room temperature, 30 min; GST-TFs on glutathione beads, 16-mer random dsDNA library, 0.1% formaldehyde crosslink after washing; high values mean tight binding
The target of one test is T1, FLI1 (Homo sapiens, UniProt Q01543 1-452).
T1 sequence: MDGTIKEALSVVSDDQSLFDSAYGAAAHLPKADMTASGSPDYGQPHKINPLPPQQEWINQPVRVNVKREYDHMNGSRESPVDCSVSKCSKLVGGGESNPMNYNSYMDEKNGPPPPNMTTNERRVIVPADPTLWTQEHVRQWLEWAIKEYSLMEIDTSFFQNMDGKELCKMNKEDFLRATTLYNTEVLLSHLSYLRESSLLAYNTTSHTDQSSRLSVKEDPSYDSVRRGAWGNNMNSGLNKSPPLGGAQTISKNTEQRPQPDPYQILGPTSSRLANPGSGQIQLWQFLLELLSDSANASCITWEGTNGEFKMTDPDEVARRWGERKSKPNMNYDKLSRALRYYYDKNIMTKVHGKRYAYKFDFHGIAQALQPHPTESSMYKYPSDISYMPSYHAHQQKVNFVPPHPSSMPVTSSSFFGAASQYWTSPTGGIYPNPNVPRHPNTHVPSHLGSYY
Conditions: protein: recombinant; tags: N-terminal GST; dsDNA, one strand shown. In outline:
(§1)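 Yeast served to express human transcription factors as GST fusions, which were then captured on glutathione beads and labelled with DNA barcodes. Pooled with a tag-only sample, they were incubated with 200 nmole of a 16-mer random double-stranded DNA library for 30 min at room temperature in Tris/NaCl/DTT/glycerol buffer, washed, crosslinked with 0.1% formaldehyde, ligated by proximity, amplified by PCR and sequenced. Dividing each hexamer's read frequency for a factor by its frequency for the tag-only sample gives the binding signal.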

For another test, the target named is T2, ELK1 (Homo sapiens, UniProt P19419 1-428).
T2 sequence: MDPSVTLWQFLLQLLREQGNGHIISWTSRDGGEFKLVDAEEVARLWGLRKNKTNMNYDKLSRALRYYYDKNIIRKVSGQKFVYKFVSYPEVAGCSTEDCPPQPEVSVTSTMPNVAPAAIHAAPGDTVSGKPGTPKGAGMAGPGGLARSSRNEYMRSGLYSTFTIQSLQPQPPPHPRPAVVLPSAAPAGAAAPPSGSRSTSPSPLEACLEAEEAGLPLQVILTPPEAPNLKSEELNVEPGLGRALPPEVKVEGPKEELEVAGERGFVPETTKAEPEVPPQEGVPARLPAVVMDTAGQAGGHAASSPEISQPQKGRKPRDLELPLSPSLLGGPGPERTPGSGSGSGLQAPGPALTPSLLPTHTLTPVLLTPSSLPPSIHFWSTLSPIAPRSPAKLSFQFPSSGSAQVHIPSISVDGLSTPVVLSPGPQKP
Conditions: protein: recombinant; tags: N-terminal GST; dsDNA, one strand shown. A digest of the protocol:
as §1

The target in a further test is T3, GABPA (Homo sapiens, UniProt Q06546 1-454).
T3 sequence: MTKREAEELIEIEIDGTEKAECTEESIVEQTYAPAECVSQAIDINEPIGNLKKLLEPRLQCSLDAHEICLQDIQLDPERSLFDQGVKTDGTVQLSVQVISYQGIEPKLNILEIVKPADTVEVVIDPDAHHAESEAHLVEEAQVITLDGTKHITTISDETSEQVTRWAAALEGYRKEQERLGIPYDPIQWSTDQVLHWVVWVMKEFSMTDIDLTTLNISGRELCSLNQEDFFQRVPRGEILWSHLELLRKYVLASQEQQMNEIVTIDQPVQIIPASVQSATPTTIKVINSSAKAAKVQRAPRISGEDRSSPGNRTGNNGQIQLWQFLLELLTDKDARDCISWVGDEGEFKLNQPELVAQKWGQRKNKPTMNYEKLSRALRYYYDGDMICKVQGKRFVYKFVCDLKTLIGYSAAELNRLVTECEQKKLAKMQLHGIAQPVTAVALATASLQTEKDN
Conditions: protein: recombinant; tags: N-terminal GST; dsDNA, one strand shown. In outline: as §1

In another test the target is T4, ERG (Homo sapiens, UniProt P11308 1-479).
T4 sequence: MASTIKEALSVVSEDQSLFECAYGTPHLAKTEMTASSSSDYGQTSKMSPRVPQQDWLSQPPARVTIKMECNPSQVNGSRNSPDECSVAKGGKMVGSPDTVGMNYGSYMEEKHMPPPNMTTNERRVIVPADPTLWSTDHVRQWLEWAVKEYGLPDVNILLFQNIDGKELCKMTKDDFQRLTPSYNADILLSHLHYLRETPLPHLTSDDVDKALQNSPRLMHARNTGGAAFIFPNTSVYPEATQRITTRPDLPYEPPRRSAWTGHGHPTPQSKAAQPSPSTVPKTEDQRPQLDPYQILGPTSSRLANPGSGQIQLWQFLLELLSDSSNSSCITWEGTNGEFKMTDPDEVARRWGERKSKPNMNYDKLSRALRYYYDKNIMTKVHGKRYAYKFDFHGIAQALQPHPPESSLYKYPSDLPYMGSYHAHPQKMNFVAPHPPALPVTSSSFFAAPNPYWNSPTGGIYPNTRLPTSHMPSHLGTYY
Conditions: protein: recombinant; tags: N-terminal GST; dsDNA, one strand shown. A digest of the protocol: as §1

A further test concerns the target ELF1 (Homo sapiens, UniProt P32519 1-619). The following applies: protein: recombinant; tags: N-terminal GST; dsDNA, one strand shown. In outline: as §1
The next test deals with T5, EHF (Homo sapiens, UniProt Q9NZC4 1-300).
T5 sequence: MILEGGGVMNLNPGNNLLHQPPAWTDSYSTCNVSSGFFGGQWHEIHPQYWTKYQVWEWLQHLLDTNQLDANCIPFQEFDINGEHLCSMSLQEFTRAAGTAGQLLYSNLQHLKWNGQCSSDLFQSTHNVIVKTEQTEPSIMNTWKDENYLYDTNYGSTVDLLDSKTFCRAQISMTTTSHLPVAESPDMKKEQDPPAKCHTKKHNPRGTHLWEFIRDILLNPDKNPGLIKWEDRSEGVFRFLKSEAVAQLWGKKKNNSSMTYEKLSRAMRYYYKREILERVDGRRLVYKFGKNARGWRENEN
Conditions: protein: recombinant; tags: N-terminal GST; dsDNA, one strand shown. In outline: as §1

Another test addresses SPI1 (Homo sapiens, UniProt P17947 1-270). The following applies: protein: recombinant; tags: N-terminal GST; dsDNA, one strand shown. A digest of the protocol: as §1
A further test addresses SPIB (Homo sapiens, UniProt Q01892 1-262). Conditions: protein: recombinant; tags: N-terminal GST; dsDNA, one strand shown. In outline: as §1
The target in the next test is T6, ELK3 (Homo sapiens, UniProt P41970 1-407).
T6 sequence: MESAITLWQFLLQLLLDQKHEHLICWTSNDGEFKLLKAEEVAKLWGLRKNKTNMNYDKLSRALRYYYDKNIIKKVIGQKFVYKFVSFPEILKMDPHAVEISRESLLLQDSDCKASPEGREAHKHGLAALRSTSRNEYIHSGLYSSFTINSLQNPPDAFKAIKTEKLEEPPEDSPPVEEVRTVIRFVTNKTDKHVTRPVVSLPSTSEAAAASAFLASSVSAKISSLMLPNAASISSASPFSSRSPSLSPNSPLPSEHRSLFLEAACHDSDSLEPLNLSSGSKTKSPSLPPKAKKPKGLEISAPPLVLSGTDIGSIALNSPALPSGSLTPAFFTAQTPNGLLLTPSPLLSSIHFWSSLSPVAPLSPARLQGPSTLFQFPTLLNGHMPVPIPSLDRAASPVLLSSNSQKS
The following applies: protein: recombinant; tags: N-terminal GST; dsDNA, one strand shown. A digest of the protocol:
as §1

The next test concerns the target T7, FEV (Homo sapiens, UniProt Q99581 1-238).
T7 sequence: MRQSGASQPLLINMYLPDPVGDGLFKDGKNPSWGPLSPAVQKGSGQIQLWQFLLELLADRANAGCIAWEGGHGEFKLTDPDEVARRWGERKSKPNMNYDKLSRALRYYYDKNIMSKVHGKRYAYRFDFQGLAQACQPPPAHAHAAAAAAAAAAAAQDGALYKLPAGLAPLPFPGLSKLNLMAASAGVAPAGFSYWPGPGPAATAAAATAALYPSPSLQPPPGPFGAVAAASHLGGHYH
The following applies: protein: recombinant; tags: N-terminal GST; dsDNA, one strand shown. A digest of the protocol:
as §1

In a further test the target is ETV5 (Homo sapiens, UniProt P41161 1-510). Conditions: protein: recombinant; tags: N-terminal GST; dsDNA, one strand shown. In outline:
as §1

Another test has as its target HSF1 (Homo sapiens, UniProt Q00613 1-529). Conditions: protein: recombinant; tags: N-terminal GST; chain copies: 3; dsDNA, one strand shown. A digest of the protocol:
as §1

For the next test, the target named is T8, SPIC (Homo sapiens, UniProt Q8N5J4 1-248).
T8 sequence: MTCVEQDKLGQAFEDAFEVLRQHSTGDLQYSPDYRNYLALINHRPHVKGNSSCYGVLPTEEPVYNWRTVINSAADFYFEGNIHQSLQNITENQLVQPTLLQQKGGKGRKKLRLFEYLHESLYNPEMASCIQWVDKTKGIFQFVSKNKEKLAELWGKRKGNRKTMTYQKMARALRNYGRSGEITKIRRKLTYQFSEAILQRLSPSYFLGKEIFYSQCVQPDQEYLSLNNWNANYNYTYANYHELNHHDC
Conditions: protein: recombinant; tags: N-terminal GST; dsDNA, one strand shown. In outline:
as §1

A further test addresses ELF4 (Homo sapiens, UniProt Q99607 1-663). Conditions: protein: recombinant; tags: N-terminal GST; dsDNA, one strand shown. In outline: as §1
A further test has as its target T9, ELK4 (Homo sapiens, UniProt P28324-2 1-405).
T9 sequence: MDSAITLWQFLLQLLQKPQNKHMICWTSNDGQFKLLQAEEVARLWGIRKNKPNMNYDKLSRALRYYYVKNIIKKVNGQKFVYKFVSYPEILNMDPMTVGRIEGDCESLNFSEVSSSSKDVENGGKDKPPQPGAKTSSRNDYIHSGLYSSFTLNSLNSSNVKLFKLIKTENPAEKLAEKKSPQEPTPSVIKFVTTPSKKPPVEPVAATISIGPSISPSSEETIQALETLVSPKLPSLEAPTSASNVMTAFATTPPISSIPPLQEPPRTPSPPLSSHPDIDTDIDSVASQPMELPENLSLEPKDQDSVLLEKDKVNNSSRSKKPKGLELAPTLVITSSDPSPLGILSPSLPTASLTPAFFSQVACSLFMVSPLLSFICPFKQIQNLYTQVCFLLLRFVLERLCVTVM
Conditions: protein: recombinant; tags: N-terminal GST; dsDNA, one strand shown. A digest of the protocol: as §1

Another test has as its target T10, ETV2 (Homo sapiens, UniProt O00321 1-342).
T10 sequence: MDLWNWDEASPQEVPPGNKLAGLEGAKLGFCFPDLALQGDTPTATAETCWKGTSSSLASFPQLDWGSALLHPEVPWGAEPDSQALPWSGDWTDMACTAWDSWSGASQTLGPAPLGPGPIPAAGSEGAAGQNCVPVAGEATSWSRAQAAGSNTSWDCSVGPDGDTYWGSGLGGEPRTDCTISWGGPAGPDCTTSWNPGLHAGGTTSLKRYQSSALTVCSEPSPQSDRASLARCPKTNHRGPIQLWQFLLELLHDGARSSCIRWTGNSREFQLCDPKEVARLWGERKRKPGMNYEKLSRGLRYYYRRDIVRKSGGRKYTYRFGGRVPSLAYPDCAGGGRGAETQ
The following applies: protein: recombinant; tags: N-terminal GST; dsDNA, one strand shown. A digest of the protocol: as §1

The next test concerns the target T11, ELF3 (Homo sapiens, UniProt P78545 1-371).
T11 sequence: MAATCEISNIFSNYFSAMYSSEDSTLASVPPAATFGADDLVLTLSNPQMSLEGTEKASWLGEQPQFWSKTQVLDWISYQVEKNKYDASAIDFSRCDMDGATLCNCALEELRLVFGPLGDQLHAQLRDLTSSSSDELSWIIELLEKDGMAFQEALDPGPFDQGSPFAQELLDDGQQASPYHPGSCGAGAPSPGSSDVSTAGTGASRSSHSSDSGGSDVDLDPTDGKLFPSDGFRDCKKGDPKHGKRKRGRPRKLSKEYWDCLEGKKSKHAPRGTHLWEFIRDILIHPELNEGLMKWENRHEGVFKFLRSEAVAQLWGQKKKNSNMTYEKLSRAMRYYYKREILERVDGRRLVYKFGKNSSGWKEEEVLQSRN
The following applies: protein: recombinant; tags: N-terminal GST; dsDNA, one strand shown. In outline: as §1

A further test concerns the target CRX (Homo sapiens, UniProt O43186 1-299). The following applies: protein: recombinant; tags: N-terminal GST; dsDNA, one strand shown. A digest of the protocol: as §1
Another test concerns the target ETV1 (Homo sapiens, UniProt P50549 1-477). The following applies: protein: recombinant; tags: N-terminal GST; dsDNA, one strand shown. A digest of the protocol: as §1

ELF4, sequence (Q99607 whole entry): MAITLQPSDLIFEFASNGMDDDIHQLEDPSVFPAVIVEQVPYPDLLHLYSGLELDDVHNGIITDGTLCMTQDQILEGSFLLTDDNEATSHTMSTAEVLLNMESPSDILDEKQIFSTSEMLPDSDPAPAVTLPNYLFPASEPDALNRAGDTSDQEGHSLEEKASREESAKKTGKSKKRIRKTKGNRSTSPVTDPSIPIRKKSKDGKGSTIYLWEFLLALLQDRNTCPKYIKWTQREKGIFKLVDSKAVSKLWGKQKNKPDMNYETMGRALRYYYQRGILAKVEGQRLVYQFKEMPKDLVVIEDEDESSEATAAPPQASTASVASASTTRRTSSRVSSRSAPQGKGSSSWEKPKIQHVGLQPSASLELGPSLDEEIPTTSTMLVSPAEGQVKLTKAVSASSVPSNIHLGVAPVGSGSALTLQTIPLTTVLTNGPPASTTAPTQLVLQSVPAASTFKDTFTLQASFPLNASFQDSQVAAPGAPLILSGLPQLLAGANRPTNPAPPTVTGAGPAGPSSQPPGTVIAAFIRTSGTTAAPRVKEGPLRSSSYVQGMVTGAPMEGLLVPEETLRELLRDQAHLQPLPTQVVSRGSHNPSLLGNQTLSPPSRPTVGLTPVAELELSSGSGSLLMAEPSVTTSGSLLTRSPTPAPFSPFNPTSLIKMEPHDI
ETV1, sequence (P50549 whole entry): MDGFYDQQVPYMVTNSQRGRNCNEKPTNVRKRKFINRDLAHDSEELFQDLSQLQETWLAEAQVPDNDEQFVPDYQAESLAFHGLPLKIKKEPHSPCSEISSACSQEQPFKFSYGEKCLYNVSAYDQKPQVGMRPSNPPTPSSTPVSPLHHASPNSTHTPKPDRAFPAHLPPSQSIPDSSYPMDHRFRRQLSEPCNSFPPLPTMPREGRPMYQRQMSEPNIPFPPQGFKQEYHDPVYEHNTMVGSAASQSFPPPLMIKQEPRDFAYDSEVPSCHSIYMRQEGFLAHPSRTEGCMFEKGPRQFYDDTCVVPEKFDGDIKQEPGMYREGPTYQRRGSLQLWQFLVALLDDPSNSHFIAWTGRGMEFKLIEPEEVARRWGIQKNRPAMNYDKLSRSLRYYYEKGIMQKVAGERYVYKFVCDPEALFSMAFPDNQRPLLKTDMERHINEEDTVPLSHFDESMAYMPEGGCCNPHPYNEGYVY
SPIB, sequence (Q01892 whole entry): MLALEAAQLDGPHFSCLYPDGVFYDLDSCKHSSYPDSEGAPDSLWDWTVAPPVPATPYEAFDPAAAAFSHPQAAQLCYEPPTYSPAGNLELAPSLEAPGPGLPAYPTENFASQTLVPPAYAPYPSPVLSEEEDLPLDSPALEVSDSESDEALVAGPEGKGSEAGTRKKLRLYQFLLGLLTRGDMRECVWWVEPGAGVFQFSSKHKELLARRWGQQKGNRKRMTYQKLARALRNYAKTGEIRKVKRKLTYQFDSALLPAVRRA
ETV5, sequence (P41161 whole entry): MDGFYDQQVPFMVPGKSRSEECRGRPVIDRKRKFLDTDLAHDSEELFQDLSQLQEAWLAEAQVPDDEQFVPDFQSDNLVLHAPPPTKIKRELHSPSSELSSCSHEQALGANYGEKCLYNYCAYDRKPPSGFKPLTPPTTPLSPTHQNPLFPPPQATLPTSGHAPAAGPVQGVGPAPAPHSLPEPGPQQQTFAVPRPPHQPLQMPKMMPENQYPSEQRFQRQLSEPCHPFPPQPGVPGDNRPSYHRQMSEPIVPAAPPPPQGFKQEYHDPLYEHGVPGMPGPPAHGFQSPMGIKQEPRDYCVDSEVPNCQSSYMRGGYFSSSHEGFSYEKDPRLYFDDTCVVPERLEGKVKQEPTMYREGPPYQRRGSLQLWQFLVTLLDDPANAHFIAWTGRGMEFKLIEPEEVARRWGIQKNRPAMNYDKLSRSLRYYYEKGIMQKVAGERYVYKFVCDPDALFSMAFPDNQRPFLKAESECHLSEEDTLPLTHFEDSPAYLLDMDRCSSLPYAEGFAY
HSF1, sequence (Q00613 whole entry): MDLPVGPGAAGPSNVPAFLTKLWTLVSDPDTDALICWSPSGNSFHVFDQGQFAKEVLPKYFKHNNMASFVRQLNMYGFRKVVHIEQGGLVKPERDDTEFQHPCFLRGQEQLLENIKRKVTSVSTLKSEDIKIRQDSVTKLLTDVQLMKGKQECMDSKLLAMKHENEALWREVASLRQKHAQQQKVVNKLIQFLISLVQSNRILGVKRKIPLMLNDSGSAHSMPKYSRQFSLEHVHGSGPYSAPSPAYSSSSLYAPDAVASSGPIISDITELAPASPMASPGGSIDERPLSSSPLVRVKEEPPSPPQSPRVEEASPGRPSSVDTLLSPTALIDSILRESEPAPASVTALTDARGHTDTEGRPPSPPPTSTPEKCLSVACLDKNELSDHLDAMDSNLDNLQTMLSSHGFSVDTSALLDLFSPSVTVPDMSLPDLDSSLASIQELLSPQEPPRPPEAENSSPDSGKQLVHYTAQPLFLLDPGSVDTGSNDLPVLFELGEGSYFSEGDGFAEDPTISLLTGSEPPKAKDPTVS
ELF1, sequence (P32519 whole entry): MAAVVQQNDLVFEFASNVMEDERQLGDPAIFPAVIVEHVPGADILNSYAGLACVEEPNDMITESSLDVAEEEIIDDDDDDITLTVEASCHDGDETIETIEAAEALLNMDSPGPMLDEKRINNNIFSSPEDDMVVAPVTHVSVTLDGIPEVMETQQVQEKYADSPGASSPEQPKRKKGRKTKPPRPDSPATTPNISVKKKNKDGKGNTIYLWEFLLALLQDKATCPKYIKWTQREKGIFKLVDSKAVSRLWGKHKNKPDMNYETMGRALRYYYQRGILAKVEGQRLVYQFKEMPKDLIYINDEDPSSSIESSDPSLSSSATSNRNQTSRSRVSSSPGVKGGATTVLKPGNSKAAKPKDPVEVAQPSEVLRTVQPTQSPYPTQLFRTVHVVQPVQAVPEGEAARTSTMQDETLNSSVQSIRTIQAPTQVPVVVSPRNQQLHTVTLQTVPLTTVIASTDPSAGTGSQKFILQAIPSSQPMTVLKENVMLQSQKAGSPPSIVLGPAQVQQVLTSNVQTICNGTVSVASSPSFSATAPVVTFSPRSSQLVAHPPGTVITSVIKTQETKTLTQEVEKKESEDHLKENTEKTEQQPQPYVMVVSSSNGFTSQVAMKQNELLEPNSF
CRX, sequence (O43186 whole entry): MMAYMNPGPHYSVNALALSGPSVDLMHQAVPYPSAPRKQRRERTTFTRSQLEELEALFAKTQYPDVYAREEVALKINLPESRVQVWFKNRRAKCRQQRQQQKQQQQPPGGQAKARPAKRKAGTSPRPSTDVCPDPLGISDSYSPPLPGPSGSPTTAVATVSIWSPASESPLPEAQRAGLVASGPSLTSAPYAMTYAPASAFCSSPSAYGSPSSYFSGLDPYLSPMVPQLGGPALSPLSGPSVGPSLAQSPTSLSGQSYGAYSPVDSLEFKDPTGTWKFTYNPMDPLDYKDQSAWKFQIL

Regarding AACGAA, the binding signal in the test with FLI1 was 1.07 fold enrichment (6-mer frequency, TF over GST control); in the test with ELK1 it was 1.14 fold enrichment (6-mer frequency, TF over GST control); with GABPA, 1.15 fold enrichment (6-mer frequency, TF over GST control); with ERG it was 1.15 fold enrichment (6-mer frequency, TF over GST control); with ELF1 it was 1.18 fold enrichment (6-mer frequency, TF over GST control); with EHF it was 1.15 fold enrichment (6-mer frequency, TF over GST control). The binding signal in the test with SPI1 is 1.14 fold enrichment (6-mer frequency, TF over GST control); with SPIB it was 1.19 fold enrichment (6-mer frequency, TF over GST control); in the test with ELK3, 1.13 fold enrichment (6-mer frequency, TF over GST control); with FEV it was 1.15 fold enrichment (6-mer frequency, TF over GST control); with ETV5 it was 1.22 fold enrichment (6-mer frequency, TF over GST control); in the test with HSF1, 1.33 fold enrichment (6-mer frequency, TF over GST control). For the same sequence, the binding signal in the test with SPIC was 1.2 fold enrichment (6-mer frequency, TF over GST control); in the test with ELF4, 1.1 fold enrichment (6-mer frequency, TF over GST control); in the test with ELK4, 1.13 fold enrichment (6-mer frequency, TF over GST control); in the test with ETV2, 1.11 fold enrichment (6-mer frequency, TF over GST control); with ELF3, 1.19 fold enrichment (6-mer frequency, TF over GST control); with CRX it was 1.08 fold enrichment (6-mer frequency, TF over GST control). Also, in the test with ETV1, the binding signal was 1.09 fold enrichment (6-mer frequency, TF over GST control).
